Bioassay records from PubChem BioAssay.
HepG2 tox: kills HepG2 cells in TGF-b inhibitor counter-screen | 410,000 tested, 0.76% active | Potency, µM (highest dose often 46.1 µM), inactives show at the top dose activity change, negative = cytotoxicity, actives largely listed as cytotoxic | HepG2 CAGA-GFP viability, ATP luminescence, 18 h; also: potency is read from the fitted curve at half-maximal effect
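HepG2 CAGA-GFP cells (1000/well, DMEM with 1% FBS) received compound, then TGF-beta at 500 pg/mL final, and were incubated 18 hours at 37 degrees C. Viability was read by CellTiter-Glo luminescence. Media-only wells were set as complete cell-killing and DMSO as no toxicity.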
ATXN2 expr inh: inhibitors of ATXN2 expression; Potency, µM (titrated, usually from 57 µM), for the others: at the highest dose activity change, negative = inhibition, hits mostly inhibitors; AID 1745845; HEK-293 ATXN2-luciferase reporter, luminescence, 24 h; 360,000 tested, 0.72% active; also: potency is read from the fitted curve at half-maximal effect; % is scaled to controls: 0 for no effect and ±100 for the full control effect; nearly all actives have a fitted effect of over 55% in size
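qHTS (up to 57 uM final) was run with 24 h compound exposure of reporter cells at 37 °C. Each well was multiplexed: SteadyGlo luminescence measured ATXN2-luciferase expression after a fluorogenic Gly-Phe-AFC viability readout (25 uM final).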
S2 tox: viability counter-screen for ATXN expression inhibitors; 400,000 tested, 0.49% active; S2 cells (HEK-293 line with an ATXN2-luciferase reporter) viability, CellTiter-Fluor protease fluorescence, 24 h; Potency, µM (titrated, usually from 56.7 µM), actives largely listed as cytotoxic; also: potency is read from the fitted curve at half-maximal effect; nearly all actives have a fitted effect of over 40% in size
TGFb SMAD3 inh: inhibitors of TGF-b signaling; HepG2 CAGA-GFP TGF-b/SMAD3 reporter, GFP fluorescence, 18 h; TGF-beta stimulated, 500 pg/mL final; 410,000 tested, 1.2% active; Potency, µM (series often up to 46.1 µM), inactives show at the highest dose activity, negative = inhibition, usual class: inhibitors; also: potency is read from the fitted curve at half-maximal effect; % is scaled to controls: 0 for no effect and ±100 for the full control effect; nearly all actives have a fitted effect of over 65% in size
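First, reporter cells (HEPG2 CAGA-GFP) rested 2 h at 37 degrees C. Next, compounds were pinned in and TGF-beta added to 500 pg/mL final. After 18 h, GFP was imaged per cell and summed per well.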
IL1B secr inh: inhibitors of inflammasome signaling (IL-1 beta secretion); THP-1 LPS/ATP IL-1B secretion, AlphaLISA, 16 h; hits give low values; activity change, % at 57.5 µM; 360,000 tested, 4.7% active; in the data active = activity change below about -50%; inconclusive = mostly about -30% to -49%; also: % is scaled to controls: 0 for no effect and ±100 for the full control effect
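Secreted IL-1B measured by AlphaLISA bead assay after 16 h compound exposure of THP-1 cells; compounds (final up to 57.5 uM) added 1 h before LPS (250 ng/mL) and ATP (1.25 mM) stimulation; lower signal means less secretion.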
Active calls of the source: *; i = inactive; ? = inconclusive; . = not tested or not shown; [ ] = dose if it differs, or a comment. Hits are enriched below; roughly 5.7% of the tested compounds scored in any of these assays. Unless noted, calls follow the shape of the dose curve; as a rule, active = well fitted curve in the direction sought with a large enough effect; inconclusive = small, poorly fitted or top-dose-only effect, or another doubt; inactive = no such curve, though single readings can be large; an effect the other way counts as inactive or inconclusive.

SMILES	HepG2 tox	ATXN2 expr inh	S2 tox	TGFb SMAD3 inh	IL1B secr inh
COc1ccc(NCc2ccc([N+](=O)[O-])s2)c(OC)c1	-19.5%	5.5%	i	-13.9%	-8.1
CC(C)c1c(C(=O)N2CCN(CCO)CC2)cnn1-c1nccc(-c2cccs2)n1	.	.	i	.	.
CC(=O)N1N=C(c2cccc([N+](=O)[O-])c2)OC1c1ccc(Cl)cc1Cl (centres undefined)	-0.3%	-20.6%	i	-16.1%	-51.6*
COc1cc(CNCCO)cc(Cl)c1OCc1ccc(Cl)cc1Cl	-190.0%	15.8µM*	35.5µM*	22.4µM*	-83.4*
Cc1c(Cl)cccc1NC(=O)CSC(N)=O	-2.7%	0.4%	i	3.0%	-92.3*
CCn1cc(C(=O)O)c(=O)c2cc(F)c(N3CCN(C(=S)NC(=O)c4ccc(Br)cc4)CC3)cc21	-21.5%	-0.9%	i	-2.3%	-89.4*
CCN1CCN(C(c2ccc(C(F)(F)F)cc2)c2ccc3cccnc3c2O)CC1 (centres undefined)	-23.7%	?	.	?	-74.3*
Oc1ccc(/C=N/Nc2nc(N3CCCCCC3)nc(N3CCCCCC3)n2)c(O)c1	i	?	?	?	-98.6*
Oc1ccc(C2CCN(c3ccnc4ccccc34)CC2)cc1O	.	18.5%	.	.	.
O=c1c2sccc2nc(SCc2cc(=O)n3cc(Br)ccc3n2)n1Cc1ccccn1	-25.5%	5.1%	.	-9.7%	-53.3*
CCOC(=O)Oc1ccc(CCNC(=O)[C@H](CCSC)NC(C)=O)cc1OC(=O)OCC	.	11.7%	i	.	.
N=c1c(C(=O)NCc2ccccc2)cc2c(=O)n3ccccc3nc2n1Cc1ccco1	-36.0%	-28.9%	i	?	?
Cc1ccccc1NC(=O)Nc1nc(C(N)c2ccccc2)cs1 (centres undefined)	-11.8%	2.4%	i	-0.5%	?
COc1ccc(CN2CCOc3ccc(CN4CCC(O)CC4)cc3C2)c(OC)c1OC	.	.	i	.	.
CC(C)c1ccc(CN(C(=O)/C=C/c2ccco2)C2CCS(=O)(=O)C2)cc1 (centres undefined)	20.3%	-6.7%	i	-28.0%	-86.0*
C=C(C)[C@@H]1CC=C(CN2CCC(N3CCC(C(=O)N4CCCC4)CC3)CC2)CC1	-0.1%	-30.9%	i	20.7%	-61.6*
C=CC[n+]1c(-c2ccccc2)csc1NC(C)(C)C	-11.1%	-11.1%	i	1.0%	-19.3
O=C(NC1CC1)[C@@H]1C[C@H](Sc2nc3ccccc3[nH]2)CN1CC1CCCCC1	.	.	i	.	.
CN(C)c1nn2c(-c3ccccc3)nnc2o1	-23.1%	.	i	-5.3%	3.0
COc1ccc(C2CC(c3cccs3)=NN2C(=O)c2ccccc2)cc1OC (centres undefined)	-17.2%	-10.1%	?	14.5%	-22.8
CCCn1c(Nc2nc3ccccc3n2C)nc2ccccc21	7.08µM*	?	?	-7.4%	-99.3*
COC(=O)c1ccc2nc(NC(=O)CCS(=O)(=O)c3ccccc3)sc2c1	2.2%	16.3%	i	?	15.3
Cc1ccnc(Nc2nc(-c3ccc(F)cc3)cs2)c1	-75.8%	-8.4%	i	-13.7%	-92.7*
Clc1ccc(OCc2nc3ccccc3[nH]2)cc1	-0.2%	28.4%[11.3 µM]	i	14.4%	-51.4*
COc1ccccc1CNC(=O)c1ccc2c(c1)sc1nc(-c3ccc(F)cc3)cn12	-6.1%	.	.	-20.8%	.
